HT1080-NT tox = kills 2HG-producing HT-1080-NT fibrosarcoma cells | HT-1080-NT fibrosarcoma viability, CellTiter-Glo ATP luminescence, 48 h | Potency, µM (doses to about 46.1 µM), without a hit: top-dose activity, negative = less viability, actives largely listed as cytotoxic | actives 1.6% (n = 360,000) | AID 686970;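 also: NT is the 2HG producing partner of a matched IDH1 knockdown line; potency is read from the fitted curve at half-maximal effect; 0% = DMSO-treated cells and -100% = media-only wells without cells; nearly all actives have a fitted effect of over 55% in size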
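Viability by CellTiter-Glo luminescence after 48 h compound exposure at 37C of HT-1080-NT cells (750/well, RPMI, 5% FBS). % activity scaled between DMSO wells and medium-only wells, then curve-fitted and categorized by curve class.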
TDP1 cell CPT = growth inhibition of DT40 Tdp1-/-;hTDP1 cells with camptothecin (screen for TDP1 inhibitors) | actives 12% (n = 420,000) | chicken DT40 Tdp1-/-;hTDP1 cells + 20 nM CPT, ATP luminescence, 48 h | AID 686979 | Potency, µM (highest dose often 46.2 µM), without a hit: at the top dose activity change, negative = growth inhibition, hits mostly inhibitors; also: potency is read from the fitted curve at half-maximal effect; nearly all actives have a fitted effect of over 55% in size
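Cell growth measured by CellTiter-Glo luminescence after a minimum 48 h, 37 C compound exposure with 20 nM CPT in Tdp1-knockout DT40 cells stably expressing hTDP1, seeded 400/well; qHTS titration format.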
IL1B secr inh = blocks inflammasome-driven IL-1 beta release | THP-1 LPS/ATP IL-1B secretion, AlphaLISA, 16 h; hits give low values | activity change, % at 57.5 µM | actives 4.7% (n = 360,000) | AID 743279; in the data active = activity change below about -50%; inconclusive = mostly about -30% to -49%
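THP-1 cells pretreated 1 hr with compounds (up to 57.5 uM final), then stimulated with LPS (250 ng/mL final) plus ATP (1.25 mM final); secreted IL-1B measured by AlphaLISA after 16 hr, decreased signal indicating inhibition.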
DT40 TDP1 no CPT = qHTS for Inhibitors of human tyrosyl-DNA phosphodiesterase 1 (TDP1): qHTS in cells in absence of CPT; DT40 Tdp1-/- hTDP1 cells, no CPT, ATP luminescence, 48 h; Potency, µM (top dose mostly 46.2 µM), for inactives: at the top dose activity change, negative = growth inhibition, hits mostly inhibitors; actives 15% (n = 420,000); AID 686978, 2013; also: potency is read from the fitted curve at half-maximal effect; nearly all actives have a fitted effect of over 55% in size
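Readout: luminescence from CellTiter-Glo after 30 min in the dark at RT. Cells: DT40 Tdp1-/- with stable hTDP1, 400/well. Exposure: compounds alone, ≥48 hr, 37 °C.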
HT1080 IDH1KD tx = HT-1080 IDH1 knockdown cell toxicity (counter line); Potency, µM (doses to about 46.1 µM), for inactives: at the highest dose activity, negative = toxicity, most hits filed as cytotoxic; HT-1080 IDH1 knockdown viability, ATP luminescence, 48 h; actives 2% (n = 360,000);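 also: potency is read from the fitted curve at half-maximal effect; 0% = DMSO wells and -100% = cell-free medium wells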
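IDH1KD HT-1080 cells, 750/well, RPMI + 5% FBS; compound pinned after 2 h settling; 48 h, 37 °C; CellTiter-Glo luminescence; % activity normalised to DMSO and no-cell wells; curves fitted, classed by r2 and efficacy.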
ELG1 repair inh = blocks ELG1-dependent DNA repair in HEK293T cells; Potency, µM (highest dose often 46.1 µM), for inactives: at the top dose activity change, negative = inhibition, hits mostly inhibitors; actives 2.3% (n = 330,000); HEK293T ELG1-luciferase reporter, luminescence, 16 h; DNA damage induced by 5-fluorouridine; AID 504467; also: potency is read from the fitted curve at half-maximal effect; nearly all actives have a fitted effect of over 55% in size
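5-Fluorouridine DNA damage + compound/DMSO, 2,000 cells/well, 16 h, 37 °C/5% CO2. ONE-Glo, 30 min RT, luminescence. Readout = decrease in reporter signal.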
* marks the source's active call; other numbers are inactive results; ? = inconclusive; . = no result shown; [ ] = remark or other dose. A selection: hits, their analogues and other compounds. The true share with any hit is near 19%. Unless noted, calls follow the shape of the dose curve; as a rule, active = well fitted curve in the direction sought with a large enough effect; inconclusive = small, poorly fitted or top-dose-only effect, or another doubt; inactive = no such curve, though single readings can be large; an effect the other way counts as inactive or inconclusive. Unless noted, % is scaled to controls: 0 for no effect and ±100 for the full control effect.

SMILES | HT1080-NT tox | TDP1 cell CPT | IL1B secr inh | DT40 TDP1 no CPT | HT1080 IDH1KD tx | ELG1 repair inh
COC(=O)CCN1CCC2CC1c1cc(-c3cccc(C)c3)ccc12 (stereo unspecified) | -4% | ? | -8 | -15% | 0% | .
Cc1ccc(-n2ncc3c2CC(C)(C)CC3NC(=O)c2ccccn2)cc1 (stereo unspecified) | ? | ? | -81* | ? | ? | ?
Cc1cc(=O)[nH]c(SCC(=O)Nc2nc(-c3ccccc3)c(-c3ccccc3)o2)n1 | 17% | 5% | -11 | -21% | 7% | 22%
Cc1ccccc1Cn1c(Cc2ccccc2)nc2ccccc21 | 0% | ? | -20 | 18µM* | 1% | -7%
Cc1ccc(-c2nnc3n2N=C(c2ccccc2)CS3)cc1 | 5% | -20% | 40 | -15% | 12% | -4%
CCOc1ccccc1NC(=O)c1ccc2[nH]c(C)c(C)c2c1 | ? | ? | 33 | 26µM* | ? | 18%
c1ccc(C2[C@H]3CN(Cc4cccnc4)[C@H](c4ccccc4)C34CC2(c2ccccc2)C4)cc1 (stereo partly specified) | ? | ? | 25 | 15µM* | ? | -2%
CCCc1sc(N2CCCC(C(N)=O)C2)nc1-c1ccccc1 (stereo unspecified) | -4% | ? | 2 | 18µM* | -4% | -6%
O=C(NC1CCCC1)c1ccc(CS(=O)(=O)Cc2ccccc2Cl)o1 | -1% | ? | -3 | -21% | -5% | -5%
Cc1cccc(NC(=O)CN(CC2CCCO2)C(=O)c2oc3ccccc3c2C)c1C (stereo unspecified) | 1% | 29µM* | 12 | ? | -7% | ?
Cc1c(C)n(CC(O)CN(CCO)CCO)c2ccccc12 (stereo unspecified) | -2% | -28% | -8 | -2% | -1% | -3%
O=C(/C=C/c1ccoc1)c1ccccc1O | 3% | 17% | 30 | -13% | -1% | ?
COc1ccc(C(O)c2ncc(-c3ccccc3)[nH]2)cc1F (stereo unspecified) | 14% | -25% | 26 | -9% | 3% | .
CCOC(=O)c1c(N/N=C/c2cccnc2)n[nH]c1C | ? | 13µM* | -17 | 13µM* | ? | ?
COCn1c(=O)c2c(nc(SC3=NCCS3)n2Cc2ccccc2C)n(COC)c1=O | 11% | 23µM* | -8 | ? | 4% | 18µM*
Cn1c2ccccc2c(=O)c2ccc(NCc3ccc4c(c3)OCO4)cc21 | -3% | 23µM* | -4 | 15µM* | -13% | .
O=C1COc2ccc(C(=O)CSc3nnc(NCc4ccccc4)s3)cc2N1 | -3% | ? | -21 | 13µM* | -9% | -20%
COCCCn1c(SCC(=O)Nc2ccc3c(c2)OCCO3)nnc1-c1ccoc1C | 15% | -5% | -6 | -1% | 11% | 12%
CCN(CC(=O)Nc1ccccc1C(F)(F)F)C(=O)Cc1ccccc1 | 9% | -11% | 7 | -12% | 7% | -6%
O=C(NCc1nnc2n1CCN(Cc1ccccc1C(F)(F)F)CC2)c1ccncc1 | . | -22% | . | -7% | . | .
COc1ccc2sc(-c3ccc(N(C)C)cc3)c(C#CCCO)c2c1 | 16µM* | ? | -9 | 16µM* | ? | -26%
Cc1cnc2c(C)ccc(C)c2c1/C=C/c1ccc(N(C)C)cc1 | . | ? | . | 16µM* | . | .
COc1ccc(Br)cc1C1=CC(=O)C[C@H](c2ccc(F)cc2)C1 | -17% | ? | 25 | ? | -23% | .
CCOc1ccc(C(=O)CCC(=O)NN2CCCCC2)cc1 | 13% | 0% | 4 | -2% | 14% | .
Cc1ccc2c(CNCc3cccs3)c(C(=O)O)n(Cc3ccc(F)cc3)c2c1 | . | 6.5µM* | . | 5.2µM* | . | .
SMILES | HT1080-NT tox | TDP1 cell CPT | IL1B secr inh | DT40 TDP1 no CPT | HT1080 IDH1KD tx | ELG1 repair inh
CSc1sccc1/C=C(/C#N)C(=O)c1ccco1 | ? | 18% | -3 | 1% | ? | ?
CC(C)Cc1nn2c(=O)cc(COC(=O)c3ccccc3NC(=O)c3ccccc3)nc2s1 | . | -5% | . | 6% | . | .
Cc1ccc(-c2cc(-c3ccc4c(c3)NC(=O)CO4)nc3c2COc2ccc(C)cc2-3)cc1 | . | ? | . | 2.1µM* | . | .
O=c1c2c3c(sc2ncn1/N=C/c1ccc([N+](=O)[O-])o1)CCCC3 | ? | 2.6µM* | -89* | 2.3µM* | ? | -2%
OCC(O)C(O)C(O)CO (stereo unspecified) | . | -10% | . | 5% | . | .
CCOC(=O)c1cnc2c(Cl)c(Cl)ccc2c1Nc1ccc(N(C)C)cc1 | . | -17% | . | ? | . | .
CN1CCC(C)(C(=O)Nc2ccc3c(c2)OCCO3)C1 (stereo unspecified) | 8% | 0% | -7 | -3% | 15% | .
COc1cc(/C=C/C(=O)NCCN2CCOCC2)cc(OC)c1OC | 18% | -1% | 15 | 4% | 14% | ?
CC1(C)CC(=O)C2=C(C1)Oc1ncn(CCCO)c(=N)c1C2c1ccccc1 (stereo unspecified) | -2% | -13% | -15 | 2% | 2% | 0%
CCCCn1c(N)c(N(CCC(C)C)C(=O)c2ccc([N+](=O)[O-])s2)c(=O)[nH]c1=O | -17% | 23µM* | 53 | ? | -14% | -3%
COc1ccc(Nc2ncc3c(n2)CCN(Cc2ccccc2C)C3)c(OC)c1 | . | ? | . | 10µM* | . | .
COC(=O)C1=CN(Cc2ccc(OC)cc2)C=C(C(=O)OC)C1c1cc(OC)c(OC)c(OC)c1 | -22% | ? | ? | ? | -20% | -1%
CCCn1nc(NC(C)=O)c2cc3cccc(C)c3nc21 | 3% | ? | 8 | ? | 15% | ?
Cc1ccccc1OCCC(=O)N1CCN(S(=O)(=O)c2ccc(Br)cc2)CC1 | -11% | ? | -13 | 23µM* | -13% | ?
O=C1CCCCCC(=O)[C@H](O)C[C@H](c2ccccc2)O1 | 9% | 3% | 47 | -10% | 9% | .

Assay outcomes as filed in PubChem BioAssay.
